# Source: PubChem (National Center for Advancing Translational Sciences (NCATS))
# Rows were chosen to be rich in hits. Some 3.9% of all compounds tested hit in one or more screens of this group.
# Casp1 inh – qHTS Assay for Allosteric/Competitive Inhibitors of Caspase-1; P29466; Caspase-1 enzyme, Ac-WEHD-AFC fluorogenic rate; Potency, µM (top dose mostly 57.5 µM), for inactives: at the top dose activity change, negative = inhibition, actives largely listed as inhibitors; 75,000 tested, 0.03% active; AID 900, 2007;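 further: plate controls were vehicle for no effect and no substrate for full effect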
# Caspase-7 inhib – qHTS Assay for Allosteric/Competitive Inhibitors of Caspase-7; Potency, µM (series often up to 57.5 µM), without a hit: at the top dose activity change, negative = inhibition, usual class: inhibitors; 75,000 tested, 0.02% active; P55210; AID 889, 2007; recombinant caspase-7, Ac-DEVD-AFC fluorescence rate; active means well fitted inhibition curve with a large enough effect in the main read-out, with a control signal flat, not every such curve was filed as active; inconclusive means small, poorly fitted or top-dose-only effect, or a change in a side signal; further: % of control where 0% means no effect
# 15-hLO inh – qHTS Assay for Inhibitors of 15-hLO (15-human lipoxygenase); purified 15hLO-1, xylenol orange hydroperoxide absorbance; Potency, µM (doses to about 57.1 µM), for inactives: at the highest dose activity change, negative = inhibition, actives largely listed as inhibitors; 74,000 tested, 1.4% active; AID 887, 2007; further: on the % scale 0 is the no-effect control and ±100 the full control effect; nearly all actives have a fitted effect of over 55% in size
# Target sequence (P16050 whole entry, looked up): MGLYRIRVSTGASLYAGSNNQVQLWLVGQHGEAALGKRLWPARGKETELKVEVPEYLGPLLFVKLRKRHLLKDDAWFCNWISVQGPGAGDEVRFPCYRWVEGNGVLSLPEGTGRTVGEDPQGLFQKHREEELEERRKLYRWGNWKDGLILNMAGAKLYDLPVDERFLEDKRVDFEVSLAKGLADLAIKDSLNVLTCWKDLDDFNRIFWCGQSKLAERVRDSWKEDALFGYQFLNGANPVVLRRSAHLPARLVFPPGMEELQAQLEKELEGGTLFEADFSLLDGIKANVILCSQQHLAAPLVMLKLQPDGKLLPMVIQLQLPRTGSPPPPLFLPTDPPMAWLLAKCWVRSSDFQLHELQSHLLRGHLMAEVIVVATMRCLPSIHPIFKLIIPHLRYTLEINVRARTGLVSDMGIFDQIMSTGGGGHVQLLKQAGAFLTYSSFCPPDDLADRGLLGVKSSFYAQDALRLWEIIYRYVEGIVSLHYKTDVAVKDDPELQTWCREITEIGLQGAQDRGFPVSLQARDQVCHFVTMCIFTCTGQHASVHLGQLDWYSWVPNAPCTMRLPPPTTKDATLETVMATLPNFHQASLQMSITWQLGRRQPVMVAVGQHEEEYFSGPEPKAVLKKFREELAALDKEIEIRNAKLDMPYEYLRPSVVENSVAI
#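 Purified human 15hLO-1 (40 nM final) in 25 mM Hepes pH 7.5, 0.01% Triton X-100 was preincubated with compound 15 min at room temperature, then reacted 6 min with 50 uM arachidonic acid; hydroperoxide detected by Fe-XO, 573/405 nm absorbance ratio.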
# ERK AVP block – qHTS Assay for Inhibitors of the ERK Signaling Pathway using a Homogeneous Screening Assay. AID 995, 2007. 72,000 tested, 0.99% active. Potency, µM (titrated, usually from 57.5 µM), without a hit: at the top dose activity, negative = inhibition, most hits filed as inhibitors. HEK293-V1b, vasopressin-stimulated pERK AlphaScreen; further: on the % scale 0 is the no-effect control and ±100 the full control effect; nearly all actives have a fitted effect of over 55% in size
#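 V1b-HEK293 cells; cpd 30 min 37C; 25 nM vasopressin 5 min; lyse 10 min; AlphaScreen beads 5 hr RT. Normalized to DMSO basal and 25 nM vasopressin; AC50 by Hill fit.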
# Tau fil binding – qHTS Assay for Tau Filament Binding. Microtubule-associated protein tau (Homo sapiens), P10636. recombinant tau filaments, thioflavin S fluorescence, 15 h; filaments grown with octadecylsulfate alongside compound. Potency, µM (top dose mostly 57.1 µM), without a hit: at the top dose activity change, negative = inhibition. 71,000 tested, 2% active;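 further: on the % scale 0 is the no-effect control and ±100 the full control effect; actives lower thioflavin S fluorescence by blocking filaments or displacing dye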
#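 His-tagged recombinant human tau (exons 2, 3, 10; 1 uM final) fibrillized with 30 uM sodium octadecylsulfate, 15 h at 37 C, in pH 7.4 HEPES buffer with 10 uM thioflavine S and 5 mM DTT. Reduced ThS fluorescence (450/510 nm) marks activity.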
# * marks the source's active call; other numbers are inactive results; ? = inconclusive; nt = no result given; ! = a repeat was not active; [ ] = another dose, or the depositor's remark. Unless noted, the call rests on the fitted dose curve; in most records, active means well fitted curve in the direction sought with a large enough effect; inconclusive means small, poorly fitted or top-dose-only effect, or another doubt; inactive means no such curve, though single readings can be large; an effect the other way counts as inactive or inconclusive. Potency means the concentration at half of the fitted maximal effect.
SMILES,Casp1 inh,Caspase-7 inhib,15-hLO inh,ERK AVP block,Tau fil binding
CCOC(=O)OCC1OC(C#Cc2ccccc2)C=CC1OC(=O)OCC (configuration not stated),?,-1%[11.5 µM],-5%[11.4 µM],-3%[11.5 µM],nt
COC(=O)[C@H]1C[C@H]2CC[C@H](O)C[C@H]2N1Cc1c(F)cccc1Cl,-4%,-2%,nt,-16%,nt
CC(C)=CCC1=C(O)c2ccccc2C(=O)C1=O,-6%,-3%,-19%,11%,nt
O=S(=O)(Nc1ccc(Cl)cc1Cl)c1cc(Cl)ccc1Cl,-5%,-2%,-12%,nt,nt
Cc1ccc(-c2cc(C(=O)NCCCn3ccnc3)c3cc(Br)ccc3n2)o1,nt,?,?,?,16µM*
c1nc(N2CCCCCC2)c2[nH]cnc2n1,-4%,2%,5%,nt,?
O=C(CSc1ncn(-c2ccccc2)n1)Nc1ccc(Br)cn1,-2%,-5%,20µM*,-17%,9%
Cn1cccc1C(=O)N1CCC[C@@]2(CCN(C(=O)Nc3cccc(F)c3)C2)C1,-4%,-2%,2%,-13%,4%
[N-]=[N+]=Nc1nc2c(N)ncnc2n1C1OC(CO)C(O)C1O (configuration not stated),0%,0%,4%,-12%,nt
CC(=O)NCCNc1ncnc2ccc(-c3ccccc3C#N)cc12,-3%,3%,?,12%,3%
CN(C)c1ccc(/C=N\NC(=O)c2cnc3ccccc3c2)cc1,-1%[11.5 µM],0%[11.5 µM],0%[11.4 µM],11%[11.5 µM],-9%[11.4 µM]
CCCCN1C(=O)/C(=C2\SC(N3CCCCC3)=NC2=O)c2ccccc21,-4%,2%,-18%,25µM*,62%
Oc1ccccc1-c1cc(-c2ccccc2Cl)[nH]n1,-3%,-7%,13µM*,-3%,-9%
COc1ccc(N2Cc3cccc(C(=O)NC(C)CCc4ccco4)c3C2=O)cc1 (configuration not stated),-5%,-21%,20µM*,-17%,59%
O=C(Nc1ccccc1N1CCOCC1)c1ccc(Br)o1,0%,0%,3%,-4%,1%
O=C(O)C1Cc2c([nH]c3ccccc23)C(c2ccc3c(c2)OCO3)N1 (configuration not stated),-16%,1%[0.00368 µM],13µM*,-28%,112%
Cc1onc(-c2ccccc2Cl)c1C(=O)OCC(=O)N1CCCc2ccccc21,-4%,-4%,20µM*,54%,-13%
Clc1nc2ccccc2nc1Cl,-2%,1%,-12%,11%,0%
O=Nc1ccc(Nc2ccccc2)cc1,-3%,3%,-21%,-18%,32µM*
N#Cc1cccc(-c2nccc(NCc3ccccc3)n2)c1,-2%,-7%,-16%,-5%,6%
O=C(Nc1ccc(Cl)cc1)Nc1ccc2c(c1)N1CCN=C1S2,-2%,-1%,-1%,32µM*,249%
CC(C)[C@@H]1OC(=O)C=CC=CC=CC=CC=CC[C@@H](O)[C@H](C)[C@@H](O)C[C@H](O)C[C@H](O)C[C@H](O)C[C@H](O)C[C@H](O)C[C@H](O)C=C[C@@H]1C,nt,nt,nt,nt,16%[11.4 µM]
O=C(NC12CC3CC(CC(C3)C1)C2)c1cc2nc(-c3ccco3)cc(C(F)(F)F)n2n1,nt,?,-9%,51%,13µM*
O=C1NC2(CCCC2)N=C1c1ccc(Cl)cc1,2%,1%,-3%,-2%,-3%
Nc1c(C(=O)Nc2ccccc2)sc2nc(-c3ccco3)ccc12,nt,?,?,32µM*,2µM*
SMILES,Casp1 inh,Caspase-7 inhib,15-hLO inh,ERK AVP block,Tau fil binding
Cc1cc(=O)oc2c(OS(C)(=O)=O)c(OS(C)(=O)=O)ccc12,-4%[11.5 µM],2%[11.5 µM],4%[11.4 µM],14%[11.5 µM],3%[11.4 µM]
CN1/C(=C\C(=O)c2ccco2)C(C)(C)c2ccccc21,nt,?,-23%,?,-28%
CCc1ccc2oc(-c3cc(N)ccc3O)nc2c1,-9%,-11%,?,-8%,25µM*
O=C(c1ccco1)N1CCN(c2nc(C3CC3)nc3sc4c(c23)CCCC4)CC1,-1%,-29%,-26%,7%,56%
Nc1nc(CN2CCN(c3cccc(Cl)c3)CC2)nc(N2CCCc3ccccc32)n1,-3%,-10%,-20%,6.3µM*,0%
O=c1c2c3nc4ccccc4nc3n(/N=C/c3cccs3)c2ncn1-c1ccccc1,-14%,-12%,-8%,-15%,25µM*
Cc1nn(-c2ccc(F)cc2F)c2c1-c1nc(N3CCCC3)ncc1CC2,-5%,-23%,25µM*,-24%,134%
O=C(Nc1cccc2ccccc12)OC1C=CS(=O)(=O)C1 (configuration not stated),-2%,-2%,63%,10µM*,345%
O=C(Nc1ccc(S(=O)(=O)NCCc2ccccc2)cc1)c1ccc(Br)o1,-5%,-9%,-24%,-30%,48%
c1ccc(N2CCN(c3nc4cc5c(cc4s3)OCO5)CC2)cc1,1%,-1%,13µM*,2%,-1%
O=C(c1ccncc1)N1CCC2(CCCN(c3ccncc3)C2)CC1,1%,-2%,5%,28%,2%
COC(=O)[C@@H]1CC[C@H](C)[C@@H](c2ccc(C)cc2)N1C(=O)c1ccc(/C=N\OCC[C@@H]2C=C[C@H](OC(C)=O)[C@H](COC(C)=O)O2)cc1,-5%[11.5 µM],-1%[11.5 µM],-8%[11.4 µM],15%[11.5 µM],nt
CC(C)=CCC/C(C)=C/CO/N=C1/C[C@@H](O)[C@@H](O)[C@@H]2[C@@H]3C(=O)N(Cc4ccccc4)C(=O)[C@H]3CC[C@@H]12,-1%[11.5 µM],0%[11.5 µM],7%[11.4 µM],9%[11.5 µM],nt
Cc1ccc(O)c(-c2cc(-c3ccccc3C)[nH]n2)c1,-5%,-12%,16µM*,1%,25µM*
CN(C)CCCOC1C(C(O)CO)OC2OC(C)(C)O[C@@H]21 (some centres not stated),-1%,1%,0%,15%,nt
c1ccc(C2=NN[C@@H]3c4ccccc4-c4ccccc4N3C2)cc1,2%[11.5 µM],1%[11.5 µM],?,?,4µM*
O=C(CC1SC2=NCCN2C1=O)Nc1ccc(Cl)cc1 (configuration not stated),-1%,1%,5%,-17%,-1%
c1ccc(Nc2nc(-c3ccoc3)nc3ccccc23)cc1,-6%,-12%,-8%,-28%,13µM*
O=C1N=C(N2CCOCC2)S/C1=C1\C(=O)N(Cc2ccccc2)c2ccc(Br)cc21,-2%,0%,9%,-1%,-4%
O=C(Nc1ccc2c(c1)OCO2)c1cc2ncc(Br)cn2n1,-2%,1%,-22%,?,25µM*
Cc1c(Cl)ccc2c1NC(=O)[C@]21[C@@H]2C(=O)N(Cc3ccccc3)C(=O)[C@@H]2[C@@H]2CCCN21,-7%,-17%,?,-29%,25µM*
COC(=O)c1ccc(Sc2ccc(C)cc2)c(N)c1,-1%,-2%,?,42%,-12%
CCNc1ncc2nc(-c3cccs3)c(=O)n(Cc3cccc(OC)c3)c2n1,nt,?,-27%,-2%,134%
O=Nc1ccc(NO)cc1,-2%,-1%,-3%,7%,-29%
O=C(c1cnn2c(C(F)(F)F)cc(-c3ccco3)nc12)N1CCCc2ccccc21,-1%,-1%,-9%[11.4 µM],25%,?
CN1CCN(c2ccccc2NC(=O)c2ccc(Br)o2)CC1,0%,2%,-5%,20µM*,6%
O=c1[nH]c2c(cc1CNCCN1CCOCC1)c(-c1cccc(F)c1)nn2-c1ccccc1,0%,nt,0.032µM*,-8%,?
